The text below walks through data of PubChem BioAssay (EPA / NIEHS).

SMILES strings stand for the structures. Active and inactive are the calls of the source. The calls were made as follows: active = hit-call score of the fitted dose curve at least 0.9, where 1 is the maximum; inactive = score below 0.9.

For orientation: AC50 means the concentration at which the activity in the assay is half-maximal.

Chain of Paired box protein Pax-6 (Homo sapiens) (P26367 whole entry, looked up): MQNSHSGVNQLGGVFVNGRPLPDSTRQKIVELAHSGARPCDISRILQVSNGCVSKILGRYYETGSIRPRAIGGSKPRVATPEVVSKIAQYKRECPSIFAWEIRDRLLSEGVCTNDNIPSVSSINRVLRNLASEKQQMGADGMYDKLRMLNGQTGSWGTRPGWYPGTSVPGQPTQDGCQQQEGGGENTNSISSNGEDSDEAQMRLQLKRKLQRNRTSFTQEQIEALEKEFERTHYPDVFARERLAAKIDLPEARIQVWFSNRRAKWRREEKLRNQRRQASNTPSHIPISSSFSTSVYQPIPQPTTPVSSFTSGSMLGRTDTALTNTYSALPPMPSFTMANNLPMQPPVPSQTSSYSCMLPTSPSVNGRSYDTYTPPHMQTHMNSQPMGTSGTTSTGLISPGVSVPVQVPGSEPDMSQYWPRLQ

Tested on in one assay: not listed separately
As to the kind of experiment: ATG_PBREM_CIS: Attagene CIS-FACTORIAL HepG2 Assay for human Phenobarbital-responsive Enhancer Module (PBREM) (AID 2282955). The conditions noted are these: HepG2 PBREM cis-reporter, Attagene multiplexed transcription; actives raise or lower the signal. A digest of the protocol: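 HepG2 cells transiently transfected with multiple cis-regulated reporter units measure endogenous transcription factor activity; 24 h compound exposure. Reporter mRNA quantified by RT-PCR, fluorescent labelling, HpaI digestion and capillary electrophoresis; bidirectional fit versus DMSO.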
For `[Cl][Nd]([Cl])[Cl]`, the result was inactive.

For `CCOC(=O)CC`, the outcome was inactive.

As to `CC(=O)Oc1ccc(C(C)=O)cc1`, the result was inactive.

`O=C(Nc1ccccc1)c1ccccc1O`: the outcome was inactive.

Consider `CC(C)c1ccc(C#N)cc1`, for which the outcome was inactive.

For `CCCCCCCCCCC=CC#N`, the outcome was inactive.

Regarding `COc1ccc([C@@H]2CC(=O)c3c(O)cc(O[C@@H]4O[C@H](CO[C@@H]5O[C@@H](C)[C@H](O)[C@@H](O)[C@H]5O)[C@@H](O)[C@H](O)[C@H]4O)cc3O2)cc1OC`, the outcome was inactive.

In the case of `c1cc(N(CC2CO2)CC2CO2)ccc1OCC1CO1` (stereo not drawn), the result was inactive.

As for `CCCCC(CC)CCC(CC(C)C)OS(=O)(=O)O` (stereo not drawn), the result was inactive.

For `[Cl][Bi]([Cl])([c]1ccccc1)([c]1ccccc1)[c]1ccccc1`, the result was inactive.

On to `O=C(O)C(c1ccc(Cl)cc1)c1ccc(Cl)cc1`, for which the outcome was inactive.

On to `O=c1c2ccccc2nnn1CCl`, for which the outcome was inactive.

Turning to `CN(C)c1ccc(N=Nc2ccccc2C(=O)O)cc1`, the result was inactive.

Regarding `S=C(NC1CCCCC1)NC1CCCCC1`, the outcome was inactive.

`COc1cc(NC(=O)CC(C)=O)c(OC)cc1Cl`: the result was inactive.

With `O=C(/C=C/C=C/c1ccc2c(c1)OCO2)N1CCCCC1`, the result was inactive.

For `CC(C)COC(=O)C=Cc1ccccc1`, the result was inactive.

On to `CCN(CCO)c1cccc(C)c1`, for which the outcome was inactive.

Take `C=C[Si](OC(C)=O)(OC(C)=O)OC(C)=O`: the result was inactive.

In the case of `Cc1cc(C)c(C)c(C)c1`, the result was inactive.

In the case of `CC(C)CC(O)Cc1ccccc1` (stereo not drawn), the result was inactive.

As to `C=C(C)C(=O)OCCOc1ccccc1`, the outcome was inactive.

With `C=CCCCCCCCCC(=O)OCCCC`, the result was inactive.

Another assay deals with Paired box protein Pax-6 (Homo sapiens) (UniProt P26367). As to the kind of experiment: ATG_Pax6_CIS: Attagene CIS-FACTORIAL HepG2 Assay for human Paired Box 6 (PAX6) (AID 2282956). As to conditions: HepG2 CIS-FACTORIAL PAX6 reporter transcription, RNA readout; actives raise or lower the signal. A digest of the protocol:
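HepG2 cells transiently transfected with multiplexed cis-promoter reporter units (endogenous TF activity) were dosed for 24 h. Reporter mRNA was quantified by RT-PCR, 6-FAM labeling, HpaI digestion and capillary electrophoresis; bidirectional fitting versus DMSO baseline.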
On to `[Cl][Nd]([Cl])[Cl]`, for which the molecule was called inactive.

Regarding `CC/C=C\C/C=C\C/C=C\CCCCCCCC(=O)O`, the AC50 is 100 µM (active).

For the molecule `CCOC(=O)CC`, the outcome was inactive.

Turning to `Nc1ccc(-c2ccc(F)cc2)cc1`, the molecule was called inactive.

Turning to `CC(=O)Oc1ccc(C(C)=O)cc1`, the call was inactive.

With `C=C(C)C(=O)OCC(C)C`, the molecule was classed as inactive.

Take `O=C(Nc1ccccc1)c1ccccc1O`: the call was inactive.

Take `CC(C)c1ccc(C#N)cc1`: the molecule was called inactive.

For the molecule `CCCCCCCCCCC=CC#N`, the molecule was called inactive.

For the molecule `O=C1OC(=O)c2cc(Oc3ccc4c(c3)C(=O)OC4=O)ccc21`, the molecule was classed as inactive.

On to `COc1cc(C)ccc1C(C)C`, for which the result was inactive.

Turning to `Cc1cccc(N)n1`, the molecule was called inactive.

As for `O=S(=O)(O)CC(O)CCl` (stereo not drawn), the call was inactive.

As to `COc1ccc([C@@H]2CC(=O)c3c(O)cc(O[C@@H]4O[C@H](CO[C@@H]5O[C@@H](C)[C@H](O)[C@@H](O)[C@H]5O)[C@@H](O)[C@H](O)[C@H]4O)cc3O2)cc1OC`, the molecule was classed as inactive.

`c1cc(N(CC2CO2)CC2CO2)ccc1OCC1CO1` (stereo not drawn): the AC50 is 46.4 µM (active).

For the molecule `CCCCC(CC)CCC(CC(C)C)OS(=O)(=O)O` (stereo not drawn), the call was inactive.

As for `[Cl][Bi]([Cl])([c]1ccccc1)([c]1ccccc1)[c]1ccccc1`, the AC50 is 5.48 µM (active).

On to `O=C(O)C(c1ccc(Cl)cc1)c1ccc(Cl)cc1`, for which the molecule was classed as inactive.

In the case of `CC1=Nc2ccc3ccccc3c2C1(C)C`, the molecule was classed as inactive.

In the case of `O=c1c2ccccc2nnn1CCl`, the result was inactive.

Take `CN(C)c1ccc(N=Nc2ccccc2C(=O)O)cc1`: the AC50 was 35.1 µM (active).

With `S=C(NC1CCCCC1)NC1CCCCC1`, the result was inactive.

Consider `COc1cc(NC(=O)CC(C)=O)c(OC)cc1Cl`, for which the molecule was classed as inactive.

As for `O=C(/C=C/C=C/c1ccc2c(c1)OCO2)N1CCCCC1`, the molecule was called inactive.

For `CC(C)COC(=O)C=Cc1ccccc1`, the result was inactive.

`CCN(CCO)c1cccc(C)c1`: the molecule was classed as inactive.

Take `C=C[Si](OC(C)=O)(OC(C)=O)OC(C)=O`: the call was inactive.

In the case of `CCCC(=O)OCc1ccccc1`, the molecule was classed as inactive.

Regarding `O=C(Cl)c1cc(C(=O)Cl)cc(C(=O)Cl)c1`, the molecule was classed as inactive.

As for `CC(=O)OCC(C)OC(C)=O` (stereo not drawn), the outcome was inactive.

In the case of `Nc1cccc(C(F)(F)F)c1`, the call was inactive.

As for `Cc1cc(=O)n(-c2ccccc2)n1C`, the molecule was classed as inactive.

As to `Cc1ccc(N/N=c2\c(=O)cc/c(=N/Nc3ccc(S(=O)(=O)O)cc3)c2=O)c(C)c1`, the molecule was classed as inactive.

`Cc1cc(C)c(C)cc1C`: the outcome was inactive.

`CCC(Cc1ccccc1)(C(=O)c1ccc(N2CCOCC2)cc1)N(C)C` (stereo not drawn): the AC50 was 42 µM (active).

For the molecule `Cc1cc(C)c(C)c(C)c1`, the outcome was inactive.

As to `CC(C)CC(O)Cc1ccccc1` (stereo not drawn), the result was inactive.

For the molecule `C=C(C)C(=O)OCCOc1ccccc1`, the molecule was classed as inactive.

Turning to `CCCOCCOCCOCCO`, the result was inactive.

Regarding `C=CCCCCCCCCC(=O)OCCCC`, the outcome was inactive.

Tested on in the next assay: not listed separately
Put plainly: ATG_PXRE_CIS: Attagene CIS-FACTORIAL HepG2 Assay for human Pregnane X Receptor Element (PXRE) (AID 2282957). As to conditions: HepG2 Attagene CIS-FACTORIAL PXRE reporter, mRNA; actives raise or lower the signal. The procedure, abridged:
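Cis-element reporter mRNA in human hepatoma HepG2 cells is measured 24 h post-dosing by RT-PCR, primer-extension labeling and capillary electrophoresis; gain or loss of signal is fitted relative to DMSO.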
Regarding `[Cl][Nd]([Cl])[Cl]`, the call was inactive.

For `CC/C=C\C/C=C\C/C=C\CCCCCCCC(=O)O`, the AC50 is 181 µM (active).

As for `CCOC(=O)CC`, the molecule was classed as inactive.

With `Nc1ccc(-c2ccc(F)cc2)cc1`, the AC50 is 27.4 µM (active).

For `CC(=O)Oc1ccc(C(C)=O)cc1`, the molecule was called inactive.

`O=C(Nc1ccccc1)c1ccccc1O`: the concentration at half-maximal activity (AC50) was 27.4 µM (active).

For `CC(C)c1ccc(C#N)cc1`, the result was inactive.

`CCCCCCCCCCC=CC#N`: the AC50 is 27.5 µM (active).

In the case of `O=C1OC(=O)c2cc(Oc3ccc4c(c3)C(=O)OC4=O)ccc21`, the molecule was classed as inactive.

With `COc1cc(C)ccc1C(C)C`, the molecule was called inactive.

As for `Cc1cccc(N)n1`, the result was inactive.

Consider `COc1ccc([C@@H]2CC(=O)c3c(O)cc(O[C@@H]4O[C@H](CO[C@@H]5O[C@@H](C)[C@H](O)[C@@H](O)[C@H]5O)[C@@H](O)[C@H](O)[C@H]4O)cc3O2)cc1OC`, for which the outcome was inactive.

As for `c1cc(N(CC2CO2)CC2CO2)ccc1OCC1CO1` (stereo not drawn), the molecule was classed as inactive.

`CCCCC(CC)CCC(CC(C)C)OS(=O)(=O)O` (stereo not drawn): the AC50 is 27.2 µM (active).

In the case of `[Cl][Bi]([Cl])([c]1ccccc1)([c]1ccccc1)[c]1ccccc1`, the outcome was inactive.

Regarding `O=C(O)C(c1ccc(Cl)cc1)c1ccc(Cl)cc1`, the concentration at half-maximal activity (AC50) is 62.7 µM (active).

With `CC1=Nc2ccc3ccccc3c2C1(C)C`, the AC50 is 1.78 µM (active).

`O=c1c2ccccc2nnn1CCl`: the AC50 is 7.09 µM (active).

For `CN(C)c1ccc(N=Nc2ccccc2C(=O)O)cc1`, the AC50 was 26.3 µM (active).

Regarding `S=C(NC1CCCCC1)NC1CCCCC1`, the AC50 is 4.14 µM (active).

For `COc1cc(NC(=O)CC(C)=O)c(OC)cc1Cl`, the AC50 was 31.5 µM (active).

Take `O=C(/C=C/C=C/c1ccc2c(c1)OCO2)N1CCCCC1`: the AC50 is 2.37 µM (active).

For the molecule `CC(C)COC(=O)C=Cc1ccccc1`, the AC50 is 27.2 µM (active).

Turning to `CCN(CCO)c1cccc(C)c1`, the AC50 is 27.8 µM (active).

On to `C=C[Si](OC(C)=O)(OC(C)=O)OC(C)=O`, for which the AC50 was 3.6 µM (active).

For `CCCC(=O)OCc1ccccc1`, the outcome was inactive.

As to `O=C(Cl)c1cc(C(=O)Cl)cc(C(=O)Cl)c1`, the AC50 is 47.6 µM (active).

Regarding `CC(=O)OCC(C)OC(C)=O` (stereo not drawn), the molecule was called inactive.

With `Cc1cc(=O)n(-c2ccccc2)n1C`, the molecule was called inactive.

In the case of `Cc1cc(C)c(C)cc1C`, the result was inactive.

Consider `Cc1cc(C)c(C)c(C)c1`, for which the call was inactive.

On to `CC(C)CC(O)Cc1ccccc1` (stereo not drawn), for which the AC50 is 71.6 µM (active).

As to `C=C(C)C(=O)OCCOc1ccccc1`, the AC50 was 68.5 µM (active).

For the molecule `CCCOCCOCCOCCO`, the outcome was inactive.

Turning to `C=CCCCCCCCCC(=O)OCCCC`, the AC50 was 42.1 µM (active).
